{"source": "PubChem BioAssay AID2496", "about": "(Sanford-Burnham Center for Chemical Genomics, 2010)", "assay": "compound optical interference in time-resolved FRET – biochemical, fluorescence ratio, artefact control, SAR follow-up (AID 2496)", "conditions": "HTRF spectral interference counter-screen", "note": "Unmarked numbers belong to inactive results. Rule as the data show it: active = IC50 below about 40 µM; inactive = the rest.", "data": [{"smiles": "O=C(c1ccc2nc(-c3ccco3)c(-c3ccco3)nc2c1)N1CCC2(CC1)OCCO2", "values": [{"measurement": "IC50", "value": "> 50", "unit": "µM"}]}]}
